# Screening results from PubChem.
# Compounds with a hit are over-represented: about 4.1% of the library has one in this group of screens.
# BoNT F protease = BoNT/F light chain protease inhibitors, primary screen, biochemical, flow cytometry, MLPCN library | AID 588497, 2011 | Multiplex microsphere protease cleavage assay | hit rate 0.22% among 360,000 | inhibition, % at 10 µM; in the data active means inhibition above about 35%, passing the limit was not always enough; inconclusive means no clear call, values can overlap the other calls; further: plate controls were buffer without enzyme for full effect and enzyme alone for no effect
# Autofluor counter = counter-screen for toxin protease inhibitors: compound fluorescence | fluorescence intensity (concentration not given with the values) | compound autofluorescence counterscreen, microsphere flow cytometry; hits give high values | hit rate 3.1% among 360,000; in the data active means fluorescence intensity above about 16000; inconclusive means no clear call, values can overlap the other calls
# BoNT-A LC inh2 = BoNT/A light chain protease inhibitors, primary screen, biochemical, flow cytometry, MLPCN library; Botulinum neurotoxin type A light chain protease (Clostridium botulinum A str. ATCC 3502); multiplex microsphere protease substrate cleavage; inhibition, % at 10 µM; hit rate 0.17% among 360,000; further: plate controls were buffer without enzyme for full effect and enzyme alone for no effect
# Anthrax LF inh2 = Bacillus anthracis LF protease inhibitors, primary screen, biochemical, multiplex microsphere, MLPCN library; Lethal factor (Bacillus anthracis), P15917; multiplex microsphere protease cleavage assay; inhibition, % at 10 µM; hit rate 0.12% among 360,000; AID 588501, 2011; further: plate controls were buffer without enzyme for full effect and enzyme alone for no effect
# MazEF act = activators of E. coli MazEF toxin-antitoxin RNase, primary screen, biochemical, fluorescence, uHTS; Endoribonuclease toxin MazF (Escherichia coli (strain K12)), P0AE70; FAM/BHQ RNA-DNA oligo cleavage fluorescence, 5 h; activation, % at 20 µM; hit rate 0.32% among 350,000; in the data active means activation above about 50%
# Target sequence (P0AE70 whole entry, looked up): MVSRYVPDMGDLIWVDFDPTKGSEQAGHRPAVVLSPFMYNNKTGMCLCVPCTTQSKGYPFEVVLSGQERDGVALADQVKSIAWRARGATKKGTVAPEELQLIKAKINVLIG
# VHR inh abs = VHR1 phosphatase inhibitors, primary screen, biochemical, absorbance, uHTS. recombinant VHR phosphatase, pNPP absorbance. AID 1654, 2009. hit rate 0.52% among 290,000. inhibition, % at 13.3 µM; in the data active means inhibition above about 50%
# Target sequence (P51452 whole entry, looked up): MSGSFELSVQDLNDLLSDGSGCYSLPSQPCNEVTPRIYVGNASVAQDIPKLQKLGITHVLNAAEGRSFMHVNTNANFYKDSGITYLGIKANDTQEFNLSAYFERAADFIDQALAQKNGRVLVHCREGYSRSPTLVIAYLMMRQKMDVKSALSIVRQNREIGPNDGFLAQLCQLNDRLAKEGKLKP
# * hit, by the source's call; i = inactive; ? = inconclusive; nt = no result shown. Unless noted, no stated cut-off is given here; in the data, active means inhibition above about 30%; inconclusive means no clear call, values can overlap the other calls; inactive means below that.
SMILES,BoNT F protease,Autofluor counter,BoNT-A LC inh2,Anthrax LF inh2,MazEF act,VHR inh abs
COC(=O)c1cc(Cl)c(NC(=O)/C=C/c2ccc(OC)c(OC)c2)cc1OC,-9.3,11349,0.2,-3.6,5.4,-18.5
Cc1cc(Cl)ccc1NS(=O)(=O)c1c(C)[nH]c(=O)[nH]c1=O,10.3,3569,-2.2,-0.5,-0.9,5.3
CN(C(=O)CS(=O)(=O)c1cn(CC(=O)N2CCCC2)c2ccccc12)c1ccccc1,-5.9,4194,0.2,3.2,1.0,9.6
Cc1ccc(NC2=NC(c3ccc(O)cc3)n3c(nc(C)cc3=O)N2)cc1 (configuration not stated),-3.7,22829*,?,0.8,-1.6,8.4
O=S(=O)(O)c1cccnc1SCc1ccccc1,?,2912,3.5,-1.7,7.0,nt
O=C(OCCCN1CCCCC1)c1ccc(O)cc1,-23.1,5888,0.3,-4.0,1.9,-4.6
COc1ccc(N2CCN(Cc3nc(-c4ccc(Cl)cc4Cl)no3)CC2)cc1,-6.6,20566*,-2.0,-5.7,-0.2,4.3
O=C(Cn1ccc2ccccc2c1=O)NCCC(=O)Nc1ccc2c(c1)OCCO2,-1.8,20380*,?,-5.6,3.3,39.8
CCn1c(/C=C/c2ccc(O)c(O)c2)nc2ccccc2c1=O,-16.1,3365,1.4,17.3,121.3*,7.9
COC(=O)/C(C#N)=C/N(C)C,nt,nt,nt,nt,9.7,0.8
CC(=O)N(C)c1ccc(NS(=O)(=O)Cc2ccccc2)cc1,0.8,22151*,?,-0.4,-11.8,3.8
CN(C(=O)c1cc2c(cc1Br)OCO2)c1cccc2ccccc12,0.0,2837,-0.2,-3.7,4.5,nt
COc1ccc(-n2c(/C=C/c3ccc(O)cc3)nc3ccccc3c2=O)cc1,nt,nt,nt,nt,34.4,14.9
CC(C)Oc1ccc(C(=O)O)c(C(=O)O)c1,-5.2,25281*,?,-1.4,0.0,8.2
NC(=O)CSc1nnc(-c2cccc(S(=O)(=O)N3CCCCC3)c2)o1,-5.1,3280,0.5,4.9,7.3,17.6
Cc1cc(NC(=O)COC(=O)CC2CCCC2)c([N+](=O)[O-])cc1C,nt,nt,nt,nt,-4.9,20.2
O=C(N=C1SC2CS(=O)(=O)CC2N1c1ccc(OC(F)(F)F)cc1)C1CC1 (configuration not stated),-0.1,5246,1.4,0.0,0.9,1.1
COc1ccc(OC)c(-c2csc3nnc(SCC(=O)Nc4ccc(NC(C)=O)cc4)n23)c1,-3.4,20934*,-0.7,-1.0,0.3,9.5
CCOC(=O)Cc1csc(NC(=O)CSc2nc3sc(C(=O)O)c(C)c3c(=O)[nH]2)n1,-3.0,22793*,?,1.0,0.7,32.7
CCn1cc(C(=O)c2ccccc2)c2ccccc21,4.2,22254*,?,-4.1,-2.2,3.6
Cc1cc2c3c(c1C)C1(C(=O)N3C(C)(C)CC2C)C(C#N)=C(N)Oc2n[nH]c(C)c21 (configuration not stated),-1.3,8183,-0.2,1.9,-5.4,-4.7
O=C(Nc1c(F)cc(F)cc1Br)C1CCCO1 (configuration not stated),-7.8,25313*,-5.0,-2.2,-0.6,1.2
Cc1cc(OCCn2cncn2)ccc1[N+](=O)[O-],-5.5,2893,-1.5,-4.3,6.3,13.6
O=C(O)C1Nc2ccc(Br)cc2C2C=CCC12 (configuration not stated),nt,nt,nt,nt,6.0,37.2
Cc1nn(CCOc2ccccc2)c(=O)n1-c1cccc(F)c1,8.2,16398*,7.2,-21.0,-8.8,24.6
Cn1c(SCn2nnc3ccccc3c2=O)nc2ccccc2c1=O,nt,nt,nt,nt,nt,19.0
O=C(Nc1ccc2oc(=O)ccc2c1)c1ccc(-c2cccc([N+](=O)[O-])c2)o1,3.3,5872,0.4,0.8,-32.9,58.5*
CC1CC(=O)NN=C1c1ccc(N(C)C)c([N+](=O)[O-])c1 (configuration not stated),4.7,18577*,2.8,2.7,2.3,2.6
